# TEAD-YAP block = TEAD-YAP interaction inhibition. inhibition, % at 9.12 µM. 640,000 tested, 1.4% active. HEK-TIYL cells, TEAD-Gal4/YAP UAS-luciferase luminescence; in the data active = inhibition above about 32%
# MITF primary = blocks human microphthalmia-associated transcription factor. O75030. 650,000 tested, 0.91% active. AlphaScreen MITF homodimerization, bead proximity signal. AID 1259374. inhibition, % at 2.6 µM; in the data active = inhibition above about 50%
# FBW7 act = activators of human E3 ligase FBW7; Q969H0; AlphaScreen FBW7–phospho-cyclin E peptide binding, activator screen; normalized activity (activation), % at 26.1 µM; 650,000 tested, 0.13% active; in the data active = normalized activity above about 1.9%;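 also: purified mutant Fbw7 with reduced substrate affinity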
# GPR151 ag = activators of human GPR151; AID 1508602; 650,000 tested, 1% active; Q8TDV0; activation, % at 11.2 µM; PathHunter beta-arrestin GPR151 cells, luminescence; in the data active = activation above about 4.9%
# GPR151 confirm = human GPR151 activation, confirmation screen; GPR151 PathHunter beta-arrestin cells, luminescence, 90 min; % of EA-reagent control over plate median; AID 1508609; activation, % at 11.2 µM; 6,700 tested, under 10 active; shares compounds with GPR151 ag;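 active = mean percent activation across replicates above the confirmation screen cutoff of 4.91%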
# GPR119 ag = activates human GPR119 in a GPR151 counter-screen; AID 1508611; activation, % at 11.2 µM; shares compounds with GPR151 ag; GPR119 PathHunter beta-arrestin cells, luminescence, 90 min; 0 = compound-well median, 100 = enzyme-acceptor control; 6,700 tested, 0.3% active;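 active = mean percent activation in the counterscreen above 29.09%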;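 also: counterscreen on off-target GPR119 to flag nonselective hits from the GPR151 activator screen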
# Numbers stand for hits; i = inactive; nt = not tested or not shown. Rows were chosen to be rich in hits. Some 3.4% of all compounds tested hit in one or more screens of this group.
SMILES,TEAD-YAP block,MITF primary,FBW7 act,GPR151 ag,GPR151 confirm,GPR119 ag
CC(=O)C1=C(O)C(=O)N(c2nc3ccccc3s2)C1c1ccccc1F (stereo unspecified),i,i,i,i,nt,nt
Cc1ccc(CNC(=O)c2cc3c(=O)n4cccc(C)c4nc3n(C)c2=N)cc1,i,i,i,11,i,i
COc1ccc(C(O)CN2C3=NCCCN3c3ccccc32)cc1 (stereo unspecified),i,i,i,5.1,i,i
O=C(O)COc1ccc(/C=N/Nc2nc(Nc3ccccc3)nc(N3CCCC3)n2)cc1,i,i,i,i,nt,nt
CCCCn1c(CNC(=O)c2ccc(OC)cc2)nnc1SCC(=O)OCC,i,i,i,6.4,i,i
COc1ccc(C(=O)N(CCCO)C(C)C(=O)NC2CCCCC2)cc1OC (stereo unspecified),i,i,i,5.1,i,i
CCCn1c(-c2nc(OC)cc(OC)n2)n[nH]c1=S,i,i,i,7.0,i,i
COc1ccccc1C(=O)NC(=S)Nc1ccc(Br)c(C)n1,i,i,i,5.2,i,i
O=C(Nn1c(=S)[nH]c2ccccc2c1=O)c1ccccc1,i,i,i,i,nt,nt
Cc1ccc(NC(=O)C(CC(=O)O)C2CCCO2)cc1 (stereo unspecified),i,i,i,18.6,i,i
O=C1c2c(O)cc(O)cc2O[C@H](c2ccc(O)c(O)c2)[C@H]1O,i,i,i,i,nt,nt
CCn1c(SCC(N)=O)nc2ccc(I)cc2c1=O,i,i,i,i,nt,nt
O=C(NN1C(=O)C2C3C=CC(C3)C2C1=O)c1ccncc1 (stereo unspecified),i,i,i,i,nt,nt
CNC(=O)C(=O)NCCN1CCN(Cc2ccc(Br)cc2)CC1,i,i,i,7.8,i,i
COc1cc2nc(Nc3cccc(N(C)C)c3)nc(Nc3ccc(N4CCOCC4)cc3)c2cc1OC,i,i,i,i,nt,nt
COc1ccccc1-c1nc2s/c(=C\c3cccc([N+](=O)[O-])c3)c(=O)n2n1,i,i,i,7.8,i,i
Nc1cccc(NC(=O)c2ccccn2)c1,i,i,i,i,nt,nt
c1cn2cc(Cc3nnc4n3CCCCC4)nc2s1,i,i,i,i,nt,nt
Cc1c(Cl)cccc1NC(=O)c1ccc(N2C(=O)c3ccccc3C2=O)cc1,i,i,i,7.0,i,i
CCOc1ccc(CN2CCN(Cc3ccc(SC)cc3)CC2)cc1,i,i,i,i,nt,nt
CCN(CC)c1ccc2cc(C(=O)Nc3ccc(C)cc3)c(=O)oc2c1,i,i,i,i,nt,nt
O=C(CN(CC1CCCO1)C(=O)CCC(=O)Nc1ccccn1)NCC1CCCO1 (stereo unspecified),i,i,i,5.0,i,i
Cc1ccc(-n2cc3c(c(C#N)c2=N)CC(C)(C)CC3=O)cc1C,i,i,i,i,nt,nt
CCOC(=O)N1CCN(C(=O)C2CCN(c3nc4ccc(CC)cc4s3)CC2)CC1,i,i,i,i,nt,nt
COc1cc(Cl)c(C)cc1NC(=O)COC(=O)C(CC(C)C)NC(N)=O (stereo unspecified),i,i,i,i,nt,nt
SMILES,TEAD-YAP block,MITF primary,FBW7 act,GPR151 ag,GPR151 confirm,GPR119 ag
S=C(NCCN1CCOCC1)Nc1cccc2ccccc12,i,i,i,5.3,i,i
CCOc1cc2[nH]c(=O)n(Cc3cccc(OC)c3)c(=O)c2cc1OCC,i,i,i,8.5,i,i
O=C(/C=C/c1ccc(Br)cc1)N1CCOCC1,i,i,i,i,nt,nt
CCCCNC(=S)NNC(=O)C12CC3CC(CC(C3)C1)C2,i,i,i,i,nt,nt
COc1ccc(C(=O)NCc2nnc(SCC(=O)c3ccccc3)n2C)cc1,i,i,i,6.5,i,i
CCOc1ccc2cc(S(=O)(=O)NCc3ccccc3)ccc2c1,i,i,i,5.2,i,i
C/C(=N\NC(=O)CCc1ccccc1)c1ccc(Br)cc1,i,i,i,5.9,i,i

# From PubChem
